CtBP-E1A inh: qHTS Assay for Inhibitors of the CtBP/E1A Interaction; activity change, % (no concentration beside the values); AID 651724, 2012; 340,000 compounds, 0.49% hits; AlphaScreen GST-E1A/His-CtBP binding, 1536-well; hits give low values; in the data active = activity change below about -65%; inconclusive = mostly about -30% to -63%; note: % is set by controls: 0 for no effect and ±100 for the full control effect
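AlphaScreen with 125 nM GST-E1A and 125 nM His-CtBP (5X stocks) in Tris pH 8.0, 300 mM NaCl, BSA, Tween 20, TCEP. Compounds preincubated 2 h at 37 deg C, then glutathione donor/nickel acceptor beads added for 1 h at 37 deg C in dark.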
Gal4-VP16 FLuc: VP16 counterscreen qHTS for inhibitors of ROR gamma transcriptional activity; Drosophila S2 Gal4-VP16 UAS-luciferase, luminescence, 20 h; 310,000 compounds, 3.5% hits; AID 2546, 2010; Potency, µM (titrated, usually from 53.6 µM), without a hit: top-dose activity, negative = inhibition, actives largely listed as inhibitors;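 note: Gal4-VP16 expression switched on by copper sulfate through the metallothionein promoter; potency is the fitted concentration of half-maximal effect; % is set by controls: 0 for no effect and ±100 for the full control effect; nearly all actives have a fitted effect of over 50% in size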
p53 reactivator: qHTS assay for re-activators of p53 using a Luc reporter; H1299 p53-A138V BP100-luciferase reporter, luminescence, 24 h; Potency, µM (top dose mostly 92.2 µM), for inactives: at the top dose activity change, positive = activation, actives largely listed as activators; 320,000 compounds, 0.063% hits; AID 504706, 2011; note: potency is the fitted concentration of half-maximal effect; % of control where 0% means no effect; nearly all actives have a fitted effect of over 45% in size
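p53-null H1299 cells stably carrying temperature-sensitive p53-A138V and a BP100-luciferase reporter were pinned with compounds (4-point, 1:5 series) and held 24 hrs at 37 deg C. Luminescence was read 10 min after detection reagent.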
RORgamma inh: qHTS for inhibitors of ROR gamma transcriptional activity | Drosophila S2 Gal4-RORgamma UAS-luciferase reporter, 20 h | 310,000 compounds, 5.4% hits | Potency, µM (titrated, usually from 53.6 µM), for the others: at the highest dose activity change, negative = inhibition, usual class: inhibitors | AID 2551, 2010; note: potency is the fitted concentration of half-maximal effect; % is set by controls: 0 for no effect and ±100 for the full control effect; nearly all actives have a fitted effect of over 60% in size
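In this cell-based reporter format, copper sulfate (700 uM final) drives Gal4–ROR gamma fusion expression from a metallothionein promoter in Drosophila Schneider cells; compounds preincubated 1 hr, reporter read after 20 hr at ambient temperature.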
Six1-Eya2 inh: qHTS Assay for Inhibitors of the Six1/Eya2 Interaction. Homeobox protein SIX1 (Homo sapiens) + Protein phosphatase EYA2 (Homo sapiens), …. AlphaScreen GST-Six1/His-Eya2 binding, biochemical; hits give low values. activity change, % (test concentration not listed). 360,000 compounds, 0.56% hits. AID 651725, 2012; in the data active = activity change below about -65%; inconclusive = mostly about -30% to -63%; note: % is set by controls: 0 for no effect and ±100 for the full control effect
Target sequence (O00167 whole entry, looked up): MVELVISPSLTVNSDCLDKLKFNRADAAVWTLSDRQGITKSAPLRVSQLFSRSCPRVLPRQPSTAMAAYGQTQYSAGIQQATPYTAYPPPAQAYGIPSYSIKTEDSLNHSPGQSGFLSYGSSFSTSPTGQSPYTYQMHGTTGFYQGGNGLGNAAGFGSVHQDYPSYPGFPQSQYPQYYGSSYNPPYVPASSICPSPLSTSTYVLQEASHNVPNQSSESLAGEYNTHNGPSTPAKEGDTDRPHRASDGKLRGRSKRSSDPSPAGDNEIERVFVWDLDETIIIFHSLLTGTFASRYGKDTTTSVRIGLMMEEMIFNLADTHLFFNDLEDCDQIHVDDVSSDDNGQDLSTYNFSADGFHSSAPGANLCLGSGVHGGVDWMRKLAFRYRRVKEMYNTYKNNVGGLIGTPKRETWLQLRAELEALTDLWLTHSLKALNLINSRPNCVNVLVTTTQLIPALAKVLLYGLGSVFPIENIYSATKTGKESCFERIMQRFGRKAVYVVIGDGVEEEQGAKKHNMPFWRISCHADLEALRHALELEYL
Target sequence (Q15475 whole entry, looked up): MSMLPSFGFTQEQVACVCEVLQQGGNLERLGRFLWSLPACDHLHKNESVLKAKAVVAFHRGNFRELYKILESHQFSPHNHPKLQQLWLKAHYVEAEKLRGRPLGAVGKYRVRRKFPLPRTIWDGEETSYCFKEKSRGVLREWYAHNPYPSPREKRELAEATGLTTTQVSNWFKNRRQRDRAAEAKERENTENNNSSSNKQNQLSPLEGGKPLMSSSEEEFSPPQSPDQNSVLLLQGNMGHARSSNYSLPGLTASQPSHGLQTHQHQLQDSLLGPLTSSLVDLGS
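AlphaScreen luminescence read after one hour at 37 °C in darkness. Pin-transferred compounds met GST-Six1 and His-Eya2 protein (5X stock 250 nM/500 nM) plus glutathione donor and Ni-chelate acceptor beads (5X, 50 ug/mL).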
The depositor's hits bear a star; ? = inconclusive; . = no result given; [ ] = another dose, or the depositor's remark. This is a sample that favours compounds with a hit; in the whole collection about 5.4% have one here. Unless noted, calls come from the whole dose curve; as a rule, active = well fitted curve in the direction sought with a large enough effect; inconclusive = small, poorly fitted or top-dose-only effect, or another doubt; inactive = no such curve, though single readings can be large; an effect the other way counts as inactive or inconclusive.

SMILES | CtBP-E1A inh | Gal4-VP16 FLuc | p53 reactivator | RORgamma inh | Six1-Eya2 inh
Fc1ccc(CNC(=S)NC2CCCCC2)cc1 | . | 11µM* | 5% | 5µM* | -3
Cc1ccc2c(C)ccc(O)c2n1 | -9 | ? | -2% | 11µM* | 0
CC12CCC3c4ccc(OCc5ccccc5)cc4CCC3C1CC(O)C2O (configuration not stated) | . | -9% | . | 22% | .
CC(=O)NC(C)c1nc2ccccc2n1CC(=O)NC(C)CCc1ccccc1 (configuration not stated) | 2 | -2% | 1% | 13µM* | -3
COc1ccccc1NCC(=O)N/N=C/c1c(O)ccc2ccccc12 | -21 | 2.8µM* | -1% | 0.89µM* | -11
COCCn1c(=O)c(C)nc2cnc(N3CCOCC3)nc21 | . | 4% | . | -5% | .
CCN(CC)C(=S)SCC(=O)Nc1nc(-c2ccccc2)c(-c2ccccc2)o1 | -10 | 8.9µM* | -4% | 4.5µM* | 9
O=C(Cc1c(F)cccc1Cl)NCC(=O)OCc1ccccc1 | 9 | . | 9% | . | 0
COc1ccccc1CNc1ncnc2ccc(-c3cccc(C#N)c3)cc12 | . | 0% | . | ? | .
C/C=C/c1cnc2c(c1)C(=O)N([C@H](C)CO)C[C@@H](C)[C@@H](CN(C)C(=O)NC1CCCC1)O2 | -11 | . | . | . | 0
COc1ccc(OC)c(NC(=S)N2CCCC2)c1 | 1 | 3% | 2% | -6% | 4
CC(C)c1ccc(CNc2nc(NCC3CC3)nc3ccsc23)cc1 | -1 | . | . | . | 1
O=C(Nc1ccc(F)c(Cl)c1)C1CC(=O)n2c(nc3ccccc32)N1 (configuration not stated) | -5 | ? | -3% | 3.5µM* | -9
Cc1ccsc1/C=N/NC(=O)c1ccc(Cn2cc(Br)cn2)o1 | -3 | ? | 3% | 13µM* | 2
O=C(CSc1ccccc1)Nc1ccc(S(=O)(=O)Nc2ncccn2)cc1 | 6 | 5% | -3% | 13µM* | 9
CC(C)=CCC/C(C)=C/CO/N=C1/C[C@@H](O)[C@@H](O)[C@@H]2[C@@H]3C(=O)N(c4cccc(Oc5ccccc5)c4)C(=O)[C@H]3CC[C@@H]12 | . | -3%[10 µM] | . | 22%[10 µM] | .
Cc1ccc(C(=O)CC(Nc2ccc(F)cc2)c2ccccc2)cc1 (configuration not stated) | -1 | 20% | 18µM* | ? | 0
Cc1ccc(C(=O)CC(=O)COc2ccc(Cl)cc2C)cc1 | 11 | 4.5µM* | 19% | 10µM* | 12
CN(c1ccc(F)cc1)S(=O)(=O)c1ccc(Cl)c(C(=O)NC2(C)CCS(=O)(=O)C2)c1 (configuration not stated) | . | . | 3% | . | 8
CCCCCCCNC(=O)C1CC(=O)N(C)C(=Nc2ccc(OC)cc2)S1 (configuration not stated) | 6 | -29% | -8% | ? | 7
CCc1ccc(NC(=O)CN(N=Nc2nonc2C)c2nonc2C)cc1 | -12 | ? | 6% | 4µM* | -5
c1ccc(-c2nc3ccccc3o2)nc1 | 6 | -13% | 28% | -11% | 1
OC1CCCCC1 | 3 | 3% | 12% | -1% | 3
